Source: PubChem
ssDAF12 agonist = S. stercoralis DAF-12 nuclear receptor activators, primary screen, cell-based, luminescence, HEK293, GRIP1 co-expression, lit1-tk-luc; Nuclear hormone receptor DAF-12 (Strongyloides stercoralis); HEK293 ssDAF-12/GRIP1 lit1-tk-luc reporter; % of 3 µM dafachronic acid response; 370,000 tested, 1% active; activation, % at 6.8 µM;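 active = activation above the mean over all tested compounds plus 3 SD, cut at about 0.9% in these data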;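 note: 0% = DMSO-only wells and 100% = 3 µM delta7-dafachronic acid wells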
DAX1 inh-1 = DAX1 (NR0B1) inhibitors on StAR promoter, primary screen, cell-based, luminescence, SF-1 (NR5A1), full-length DAX-1; HEK293T StAR-luciferase reporter, SF-1/DAX-1 repression relief; inhibition, % at 6.8 µM; 370,000 tested, 1.1% active; AID 652010, 2013;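 active = inhibition above the mean over all tested compounds plus 3 SD, cut at about 3.6% in these data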;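 note: 0% = DAX-1 cells with DMSO and 100% = cells lacking DAX-1 with DMSO; higher inhibition means more luminescence from relief of DAX-1 repression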
hgDAF-12 ag = H. glycines DAF-12 receptor agonists, primary screen, cell-based, luminescence, HEK293, GAL4 fusion, UAS-luciferase. Nuclear hormone receptor DAF-12 (Heterodera glycines), GAL4 fusion. HEK293 GAL4-hgDAF12 UAS-luciferase reporter, agonist luminescence; normalized to butyrate control. activation, % at 6.8 µM. 370,000 tested, 1.8% active;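 active = activation above a cutoff set at the mean of all screened compounds plus 3 SD, cut at about 10% in these data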;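 note: 0% = DMSO wells and 100% = sodium butyrate wells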
hcDAF12 agonist = H. contortus DAF-12 nuclear receptor activators, primary screen, cell-based, luminescence, HEK293, lit1-tk-luc reporter. HEK293 hcDAF-12 lit1-tk-luc reporter; 0% DMSO, 100% Δ7-dafachronic acid. activation, % at 6.8 µM. 370,000 tested, 1.4% active. AID 652067, 2013;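 active = activation above the mean of all tested compounds plus 3 SD, cut at about 5.5% in these data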;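 note: 100% = response to 3 µM Δ7-dafachronic acid high control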
DAX1 inh-2 = DAX1 (NR0B1) inhibitors, primary screen, cell-based, HEK293, Gal4-DAX1, luciferase luminescence; 340,000 tested, 0.99% active; HEK293 Gal4-DAX1 luciferase reporter; inhibition, % at 6.75 µM;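 active = inhibition above the mean over all tested compounds plus 3 SD, cut at about 4.2% in these data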;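 note: 0% = DAX1-transfected cells with DMSO and 100% = empty-vector control cells with DMSO; inhibition shows as a rise in luminescence from relieved DAX1 repression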
Target sequence (P51843 207-470 limits assumed): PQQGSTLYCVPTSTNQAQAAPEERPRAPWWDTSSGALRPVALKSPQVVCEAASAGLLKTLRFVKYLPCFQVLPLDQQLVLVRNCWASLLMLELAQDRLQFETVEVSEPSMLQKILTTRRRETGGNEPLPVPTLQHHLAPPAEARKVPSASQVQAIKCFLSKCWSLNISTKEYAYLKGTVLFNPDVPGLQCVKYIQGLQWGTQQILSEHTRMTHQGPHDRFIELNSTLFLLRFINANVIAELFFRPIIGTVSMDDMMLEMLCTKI
Starred values were filed as active, the others as inactive; . = not tested or not shown. The list is not random: actives were taken first. Their share in the collection is about 4.1%.

SMILES	ssDAF12 agonist	DAX1 inh-1	hgDAF-12 ag	hcDAF12 agonist	DAX1 inh-2
CC(=O)Nc1cccc(-c2ccnc3c2CC(C(=O)NCc2cccs2)O3)c1 (stereo unspecified)	-1	-2	-1	-1	.
S=C(NCCc1ccccc1)Nc1ccc(Cl)cc1	0	1	11*	1	0
Cc1ccc(NC(=S)c2nc3ccccc3s2)cc1	-1	-1	-1	2	2
C/C(=N/NC(=O)c1ccccn1)c1c[nH]c2ccccc12	1	2	12*	6	5.8*
CC1CCCCN1C(=O)CN1CCC(c2nc3ccc(Cl)cc3[nH]2)CC1 (stereo unspecified)	-2	1	-1	0	4.5*
Cc1cc(N2CCN(C(=O)OC(C)(C)C)C[C@H]2C)ccc1Br	-1	-1	2	0	.
O=C(N/N=C/c1ccccc1)c1ccco1	-1	1	8	2	5.8*
O=C(COC(=O)C1=COCCO1)Nc1ccccc1	0	1	1	1	4.4*
COc1cccc(NC(=O)c2cccs2)c1	-1	1	13*	5	-1
CNc1nc(N)c([N+](=O)[O-])c(Nc2cccc(OC)c2)n1	-2	.	-1	1	.
CCN1CCN(c2ccc(NC(=O)c3ccc(Br)o3)cc2)CC1	1.1*	3.7*	11*	3	1
COc1ccc(NC(=O)c2ccccn2)cc1OC	0	1	12*	2	4.4*
Nc1cc2ccccc2oc1=O	0	0	1	3	0
CCOC(=O)c1[nH]cnc1C(=O)N1CCC(C)CC1	-1	0	1	0	1
COc1ccc(OCC(=O)N/N=C2\CCCc3ccccc32)cc1	1.0*	0	-3	3	-1
CS(=O)(=O)N[C@@H]1C[C@@H]2O[C@@H](CO)CC[C@@H]2O[C@@H]1CCc1ccc(-c2ccccc2F)cc1	-2	-2	-1	-1	.
CCCc1cc(C(=O)Nc2cccc(C(C)=O)c2)no1	1	1	4	5.9*	3
Cc1cc(/C=C(\C#N)C(=O)Nc2ccccc2)c(C)n1-c1ccc2c(c1)OCO2	-1	-1	-1	-2	0
CCOc1ccc(CCNC(=O)COC(=O)c2ccc3c(c2)OCCO3)cc1OCC	-1	2	2	0	1
CCNC(=S)NNC(=O)CC(C)C	-2	0	-1	0	6.7*
COc1ccc(-c2cc(C(=O)N3CCCC(C(F)(F)F)C3)c3ccccc3n2)cc1OC (stereo unspecified)	0	-2	-4	-1	-2
O=C(CSc1nnc(-c2ccccn2)n1-c1ccc(Cl)cc1)Nc1cccc2ccccc12	-1	-1	-1	-1	.
CC(=O)CCc1oc2ccc(C)cc2c1Cc1ccccc1	1.6*	0	5	6.5*	0
CCOCCCNC(=S)N(CCCN(C)C)Cc1cc2cc3c(cc2[nH]c1=O)OCCO3	-1	1	1	-2	4.7*
COc1ccc(CC(=O)Nc2ccc(C)cc2S(=O)(=O)N2CCOCC2)cc1OC	-2	-1	0	0	.
SMILES	ssDAF12 agonist	DAX1 inh-1	hgDAF-12 ag	hcDAF12 agonist	DAX1 inh-2
C=C1C(=O)[C@]23C[C@H]1CCC2[C@@]1(C)C(C[C@@H]3O)[C@](C)(C(=O)O)C[C@H](O)[C@@H]1O (stereo partly specified)	-2	-1	0	-2	.
O=C1c2ccccc2NC(c2cccc(Cl)c2)N1N=C1CCCCCC1 (stereo unspecified)	-1	2	7	2	4.9*
CN(Cc1ccccc1)C(=O)C(=O)c1c[nH]c2ccccc12	-1	0	3	2	0
COc1ccc(C(=O)c2[nH]c(N)c(C(=O)NCCc3c[nH]c4ccccc34)c2-c2ccc(C(F)(F)F)cc2)cc1	1.9*	0	5	5	.
O=C(COc1ccccc1)NCC(=O)N/N=C/c1ccc(O)cc1O	0	-1	-1	2	7.1*
CCCOCc1ccc(O)c2ncccc12	-1	0	12*	1	1
COc1ccc(S(=O)(=O)NCc2ccco2)cc1C(=O)N1CCCCC1	-1	0	2	-2	5.0*
O=C(O)c1ccc(COc2ccc3ccccc3c2/C=C2/NC(=O)N(c3ccccc3)C2=O)cc1	1.0*	1	-2	2	-1
C/C(=N\NC(=O)c1ccco1)c1cc(Cl)sc1Cl	0	3.8*	7	2	2
O=C(NCCc1cccs1)C1CC(c2ccccc2[N+](=O)[O-])=NO1 (stereo unspecified)	0	2	5	5.8*	3
O=S1(=O)c2ccc(N3CCSCC3)cc2Oc2ccccc2CN1Cc1cn(Cc2ccc(C(F)(F)F)cc2)nn1	-2	0	-2	-2	.
Nc1nnn(-c2ccccc2)c1-c1ccccc1	-2	0	-1	2	4.6*
O=C(NN=Cc1ccccc1C(F)(F)F)c1cc(-c2ccc(Cl)cc2)n[nH]1	-2	0	2	-4	.
CC(=NNC(=O)CSc1nnc(-c2ccc(C(C)(C)C)cc2)n1-c1ccccc1)c1cccc2ccccc12	-2	-1	2	-1	.
COc1ccc(OCC(=O)N2CCc3ccccc32)c([N+](=O)[O-])c1	0	4	5	5.6*	2
COc1ccccc1CNC(=O)CNC(=O)c1sc2ccccc2c1Cl	-1	0	1	-1	0
COC(=O)[C@]12C[C@H](CC(=O)NCC34CC5CC(CC(C5)C3)C4)C(=O)N(Cc3ccccc3)C1=C[C@H](COCc1ccccc1)O[C@@H]2C	-2	1	0	-3	.
CC(=O)Cc1nsc(NC(=O)c2ccc(-c3cccc(Cl)c3)o2)n1	-1	0	0	-1	-2
O=C(N/N=C/c1cccnc1)c1cc(-c2ccccc2)nc2ccccc12	-1	-1	0	-1	-1
COC(=O)[C@]12C[C@H](CC(=O)N3CCCC3)C(=O)N(Cc3ccc(Cl)cc3Cl)C1=C[C@H](C1CCCC1)O[C@@H]2C	-1	0	5	-1	.
